# Measured values from article PMC7862700, “An all-to-all approach to the identification of sequence-specific readers for epigenetic DNA modifications on cytosine”.
# Assays:
# Test in all cases: DAPPL (digital affinity profiling via proximity ligation, sequencing); 10 mM Tris-HCl pH 7.5, 50 mM NaCl, 1 mM DTT, 4% glycerol, room temperature, 30 min; GST-TFs on glutathione beads, 16-mer random dsDNA library, 0.1% formaldehyde crosslink after washing; high values mean tight binding
# Conditions in all cases: protein: recombinant; tags: N-terminal GST; dsDNA, one strand shown
# [1] = target: T1, FLI1 (Homo sapiens, UniProt Q01543 1-452)
# T1 sequence: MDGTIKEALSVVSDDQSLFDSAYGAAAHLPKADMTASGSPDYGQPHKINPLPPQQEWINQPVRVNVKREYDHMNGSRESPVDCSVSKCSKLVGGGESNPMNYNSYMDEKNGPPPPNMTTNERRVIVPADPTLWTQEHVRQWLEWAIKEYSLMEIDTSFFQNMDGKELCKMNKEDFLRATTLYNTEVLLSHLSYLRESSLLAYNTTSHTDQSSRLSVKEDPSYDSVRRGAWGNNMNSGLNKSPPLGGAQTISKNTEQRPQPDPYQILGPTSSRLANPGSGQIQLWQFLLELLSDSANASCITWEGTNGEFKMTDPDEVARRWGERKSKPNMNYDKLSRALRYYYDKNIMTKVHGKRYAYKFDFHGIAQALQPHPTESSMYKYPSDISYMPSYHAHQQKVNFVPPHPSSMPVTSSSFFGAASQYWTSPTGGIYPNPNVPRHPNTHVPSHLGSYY
# Procedure, shortened: (§1)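 Binding signal is defined as a hexamer's read frequency for one factor over its frequency for the tag-only sample. To obtain reads, GST-fused human transcription factors were expressed in yeast, captured on glutathione beads, barcoded with DNA and pooled with that sample. Pools met 200 nmole of a 16-mer random double-stranded DNA library in Tris/NaCl/DTT/glycerol buffer for 30 min at room temperature before washing, 0.1% formaldehyde crosslinking, proximity ligation (BsaI/T4 ligase, 1 h, 37 °C), PCR and Illumina NextSeq500 sequencing.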
# [2] = target: T2, ELK1 (Homo sapiens, UniProt P19419 1-428)
# T2 sequence: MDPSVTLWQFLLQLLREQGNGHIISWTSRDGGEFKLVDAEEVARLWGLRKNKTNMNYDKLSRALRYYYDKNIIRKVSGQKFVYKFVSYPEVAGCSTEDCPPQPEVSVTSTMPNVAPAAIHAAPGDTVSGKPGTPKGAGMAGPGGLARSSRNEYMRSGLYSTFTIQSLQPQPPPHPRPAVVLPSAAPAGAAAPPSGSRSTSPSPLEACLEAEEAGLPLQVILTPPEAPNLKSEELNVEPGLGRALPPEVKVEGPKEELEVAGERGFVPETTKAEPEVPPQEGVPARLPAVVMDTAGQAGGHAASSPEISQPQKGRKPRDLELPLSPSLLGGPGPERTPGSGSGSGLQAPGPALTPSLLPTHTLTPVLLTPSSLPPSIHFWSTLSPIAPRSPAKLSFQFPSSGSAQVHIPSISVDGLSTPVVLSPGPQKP
# Procedure, shortened: as §1
# [3] = target: T3, GABPA (Homo sapiens, UniProt Q06546 1-454)
# T3 sequence: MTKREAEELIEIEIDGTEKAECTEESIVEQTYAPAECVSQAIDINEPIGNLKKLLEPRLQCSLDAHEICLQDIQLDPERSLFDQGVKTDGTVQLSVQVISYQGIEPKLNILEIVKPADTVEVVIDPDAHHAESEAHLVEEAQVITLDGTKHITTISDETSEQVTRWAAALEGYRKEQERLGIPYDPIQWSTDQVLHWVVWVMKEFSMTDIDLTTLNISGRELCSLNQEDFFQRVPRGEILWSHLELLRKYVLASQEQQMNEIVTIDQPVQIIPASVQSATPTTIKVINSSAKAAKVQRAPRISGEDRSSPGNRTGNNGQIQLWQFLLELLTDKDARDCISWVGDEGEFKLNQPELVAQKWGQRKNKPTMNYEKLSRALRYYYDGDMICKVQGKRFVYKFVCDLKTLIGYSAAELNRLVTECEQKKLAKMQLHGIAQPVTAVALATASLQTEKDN
# Procedure, shortened: as §1
# [4] = target: T4, ERG (Homo sapiens, UniProt P11308 1-479)
# T4 sequence: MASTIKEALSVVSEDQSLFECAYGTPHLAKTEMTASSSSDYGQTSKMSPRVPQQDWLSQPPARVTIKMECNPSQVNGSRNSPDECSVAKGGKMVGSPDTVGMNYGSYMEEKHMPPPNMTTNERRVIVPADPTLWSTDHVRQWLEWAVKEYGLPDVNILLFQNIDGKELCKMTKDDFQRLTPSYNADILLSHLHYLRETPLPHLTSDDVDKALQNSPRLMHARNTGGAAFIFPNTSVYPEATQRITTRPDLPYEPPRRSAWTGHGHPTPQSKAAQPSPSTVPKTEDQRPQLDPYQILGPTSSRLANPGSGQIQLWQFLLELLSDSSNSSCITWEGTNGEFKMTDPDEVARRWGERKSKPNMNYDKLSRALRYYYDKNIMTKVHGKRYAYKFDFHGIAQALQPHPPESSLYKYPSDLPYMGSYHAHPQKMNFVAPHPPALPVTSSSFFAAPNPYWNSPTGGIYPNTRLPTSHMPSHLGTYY
# Procedure, shortened: as §1
# [5] = target: ELF1 (Homo sapiens, UniProt P32519 1-619)
# ELF1, sequence (P32519 whole entry): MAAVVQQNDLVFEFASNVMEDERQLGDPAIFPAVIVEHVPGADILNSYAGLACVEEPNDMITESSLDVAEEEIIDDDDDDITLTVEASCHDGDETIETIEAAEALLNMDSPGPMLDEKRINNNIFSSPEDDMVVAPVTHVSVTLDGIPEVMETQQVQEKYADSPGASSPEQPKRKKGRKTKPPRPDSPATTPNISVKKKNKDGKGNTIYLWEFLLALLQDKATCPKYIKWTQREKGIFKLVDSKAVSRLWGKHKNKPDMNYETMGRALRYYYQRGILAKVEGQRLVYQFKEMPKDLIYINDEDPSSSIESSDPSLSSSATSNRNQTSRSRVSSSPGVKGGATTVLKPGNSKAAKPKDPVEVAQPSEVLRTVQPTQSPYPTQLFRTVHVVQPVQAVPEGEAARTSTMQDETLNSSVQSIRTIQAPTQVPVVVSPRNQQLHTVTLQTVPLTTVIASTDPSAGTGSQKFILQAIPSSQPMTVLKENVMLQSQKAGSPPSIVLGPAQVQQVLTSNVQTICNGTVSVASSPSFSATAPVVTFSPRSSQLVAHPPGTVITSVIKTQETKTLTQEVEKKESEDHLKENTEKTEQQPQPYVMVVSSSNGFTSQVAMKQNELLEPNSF
# Procedure, shortened: as §1
# [6] = target: T5, EHF (Homo sapiens, UniProt Q9NZC4 1-300)
# T5 sequence: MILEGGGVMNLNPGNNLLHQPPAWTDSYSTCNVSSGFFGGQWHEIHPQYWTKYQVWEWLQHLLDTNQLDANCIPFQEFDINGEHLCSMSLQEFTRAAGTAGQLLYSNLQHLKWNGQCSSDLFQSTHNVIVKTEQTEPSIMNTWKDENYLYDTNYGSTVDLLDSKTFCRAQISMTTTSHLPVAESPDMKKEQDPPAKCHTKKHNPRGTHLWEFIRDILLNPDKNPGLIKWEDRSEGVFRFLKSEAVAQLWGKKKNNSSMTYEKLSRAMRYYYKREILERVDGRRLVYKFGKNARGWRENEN
# Procedure, shortened: as §1
# [7] = target: T6, ELK3 (Homo sapiens, UniProt P41970 1-407)
# T6 sequence: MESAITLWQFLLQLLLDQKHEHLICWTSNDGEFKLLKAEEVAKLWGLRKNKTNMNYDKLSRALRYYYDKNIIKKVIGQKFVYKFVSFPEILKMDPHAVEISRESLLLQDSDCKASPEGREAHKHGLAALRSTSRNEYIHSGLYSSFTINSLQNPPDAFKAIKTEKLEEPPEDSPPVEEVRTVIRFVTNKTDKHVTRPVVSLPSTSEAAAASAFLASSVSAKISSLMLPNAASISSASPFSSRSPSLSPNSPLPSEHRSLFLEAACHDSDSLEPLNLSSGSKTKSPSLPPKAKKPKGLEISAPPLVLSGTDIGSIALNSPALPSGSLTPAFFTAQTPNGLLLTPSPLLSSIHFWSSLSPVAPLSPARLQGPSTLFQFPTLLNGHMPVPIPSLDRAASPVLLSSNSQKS
# Procedure, shortened: as §1
# [8] = target: ETV5 (Homo sapiens, UniProt P41161 1-510)
# ETV5, sequence (P41161 whole entry): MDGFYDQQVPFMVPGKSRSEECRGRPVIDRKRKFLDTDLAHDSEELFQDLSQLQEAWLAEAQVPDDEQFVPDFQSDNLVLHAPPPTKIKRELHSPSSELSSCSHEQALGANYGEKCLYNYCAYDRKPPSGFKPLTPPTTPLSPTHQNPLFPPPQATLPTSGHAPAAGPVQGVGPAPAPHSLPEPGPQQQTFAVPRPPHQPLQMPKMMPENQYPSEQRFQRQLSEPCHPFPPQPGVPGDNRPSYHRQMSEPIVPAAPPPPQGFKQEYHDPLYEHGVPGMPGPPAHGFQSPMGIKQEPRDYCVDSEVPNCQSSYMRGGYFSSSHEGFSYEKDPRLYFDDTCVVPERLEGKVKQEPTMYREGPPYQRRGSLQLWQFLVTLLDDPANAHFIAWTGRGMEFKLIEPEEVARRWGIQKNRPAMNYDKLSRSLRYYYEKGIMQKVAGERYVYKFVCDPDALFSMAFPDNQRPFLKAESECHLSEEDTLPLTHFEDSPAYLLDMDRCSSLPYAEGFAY
# Procedure, shortened: as §1
# [9] = target: ELF4 (Homo sapiens, UniProt Q99607 1-663)
# ELF4, sequence (Q99607 whole entry): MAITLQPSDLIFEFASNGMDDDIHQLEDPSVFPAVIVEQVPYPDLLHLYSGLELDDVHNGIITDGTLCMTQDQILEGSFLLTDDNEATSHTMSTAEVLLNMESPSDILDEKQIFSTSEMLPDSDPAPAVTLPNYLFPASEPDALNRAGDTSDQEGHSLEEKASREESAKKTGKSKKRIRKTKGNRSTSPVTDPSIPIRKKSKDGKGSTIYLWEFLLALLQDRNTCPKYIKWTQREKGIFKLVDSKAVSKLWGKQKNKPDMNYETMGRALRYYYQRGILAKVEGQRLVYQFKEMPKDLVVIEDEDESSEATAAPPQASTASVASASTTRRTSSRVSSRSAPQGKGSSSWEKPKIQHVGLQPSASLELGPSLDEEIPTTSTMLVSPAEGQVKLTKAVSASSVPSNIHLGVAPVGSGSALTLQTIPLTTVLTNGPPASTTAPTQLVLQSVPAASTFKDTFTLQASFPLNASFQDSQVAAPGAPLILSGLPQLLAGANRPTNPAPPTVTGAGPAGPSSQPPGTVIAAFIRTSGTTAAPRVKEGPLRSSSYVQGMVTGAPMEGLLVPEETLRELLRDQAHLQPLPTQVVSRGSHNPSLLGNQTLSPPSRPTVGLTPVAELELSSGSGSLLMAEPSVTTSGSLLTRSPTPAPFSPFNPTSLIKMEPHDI
# Procedure, shortened: as §1
# [10] = target: T7, ETV2 (Homo sapiens, UniProt O00321 1-342)
# T7 sequence: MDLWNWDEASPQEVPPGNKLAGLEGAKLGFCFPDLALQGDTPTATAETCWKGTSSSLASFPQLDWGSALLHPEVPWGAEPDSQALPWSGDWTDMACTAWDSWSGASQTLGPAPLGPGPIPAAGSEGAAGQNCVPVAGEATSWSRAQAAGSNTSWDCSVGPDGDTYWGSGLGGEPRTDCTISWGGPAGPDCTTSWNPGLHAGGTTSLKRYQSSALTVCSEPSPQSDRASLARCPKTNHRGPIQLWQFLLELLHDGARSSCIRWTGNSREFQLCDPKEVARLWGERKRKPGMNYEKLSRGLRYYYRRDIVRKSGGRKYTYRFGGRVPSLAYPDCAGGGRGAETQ
# Procedure, shortened: as §1
# [11] = target: ETV1 (Homo sapiens, UniProt P50549 1-477)
# ETV1, sequence (P50549 whole entry): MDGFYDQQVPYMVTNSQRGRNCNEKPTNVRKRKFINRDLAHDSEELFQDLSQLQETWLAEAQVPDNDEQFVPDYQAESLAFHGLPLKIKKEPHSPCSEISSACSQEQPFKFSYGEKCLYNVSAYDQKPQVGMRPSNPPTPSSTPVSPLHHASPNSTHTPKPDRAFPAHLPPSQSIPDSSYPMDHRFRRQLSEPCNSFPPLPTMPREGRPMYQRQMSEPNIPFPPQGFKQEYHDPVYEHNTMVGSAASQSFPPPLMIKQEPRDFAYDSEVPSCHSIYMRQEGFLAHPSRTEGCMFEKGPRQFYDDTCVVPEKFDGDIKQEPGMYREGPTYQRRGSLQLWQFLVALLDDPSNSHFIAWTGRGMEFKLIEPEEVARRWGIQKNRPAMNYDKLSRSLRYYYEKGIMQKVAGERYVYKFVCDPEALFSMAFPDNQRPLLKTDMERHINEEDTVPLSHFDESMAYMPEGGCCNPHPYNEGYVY
# Procedure, shortened: as §1
# [12] = target: T8, ERF (Homo sapiens, UniProt P50548 1-548)
# T8 sequence: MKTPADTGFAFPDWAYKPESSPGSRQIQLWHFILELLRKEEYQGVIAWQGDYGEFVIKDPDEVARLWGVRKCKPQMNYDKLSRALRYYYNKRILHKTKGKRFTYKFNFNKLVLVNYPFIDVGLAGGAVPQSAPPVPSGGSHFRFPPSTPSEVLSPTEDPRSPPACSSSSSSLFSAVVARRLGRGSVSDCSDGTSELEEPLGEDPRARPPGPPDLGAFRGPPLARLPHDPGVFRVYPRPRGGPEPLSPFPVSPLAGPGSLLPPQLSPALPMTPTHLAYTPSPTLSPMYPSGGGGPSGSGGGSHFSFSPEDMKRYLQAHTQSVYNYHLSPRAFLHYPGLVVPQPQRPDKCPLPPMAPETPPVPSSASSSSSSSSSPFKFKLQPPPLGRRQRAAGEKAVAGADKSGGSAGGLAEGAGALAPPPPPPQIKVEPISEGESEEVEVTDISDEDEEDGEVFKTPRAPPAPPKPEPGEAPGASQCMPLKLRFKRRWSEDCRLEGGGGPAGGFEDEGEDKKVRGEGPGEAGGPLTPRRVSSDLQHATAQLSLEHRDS
# Procedure, shortened: as §1
# [13] = target: T9, ETV3L (Homo sapiens, UniProt Q6ZN32 1-361)
# T9 sequence: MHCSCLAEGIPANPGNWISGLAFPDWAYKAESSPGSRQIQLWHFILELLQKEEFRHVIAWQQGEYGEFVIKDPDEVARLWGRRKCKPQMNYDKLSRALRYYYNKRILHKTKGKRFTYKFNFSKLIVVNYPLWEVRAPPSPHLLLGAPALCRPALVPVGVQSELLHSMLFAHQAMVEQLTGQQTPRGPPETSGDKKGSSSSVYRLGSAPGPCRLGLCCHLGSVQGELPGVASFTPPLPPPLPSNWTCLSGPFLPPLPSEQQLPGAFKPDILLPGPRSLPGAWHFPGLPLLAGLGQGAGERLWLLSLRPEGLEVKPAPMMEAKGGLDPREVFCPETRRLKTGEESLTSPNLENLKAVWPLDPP
# Procedure, shortened: as §1
# [14] = target: T10, ETS2 (Homo sapiens, UniProt P15036 1-469)
# T10 sequence: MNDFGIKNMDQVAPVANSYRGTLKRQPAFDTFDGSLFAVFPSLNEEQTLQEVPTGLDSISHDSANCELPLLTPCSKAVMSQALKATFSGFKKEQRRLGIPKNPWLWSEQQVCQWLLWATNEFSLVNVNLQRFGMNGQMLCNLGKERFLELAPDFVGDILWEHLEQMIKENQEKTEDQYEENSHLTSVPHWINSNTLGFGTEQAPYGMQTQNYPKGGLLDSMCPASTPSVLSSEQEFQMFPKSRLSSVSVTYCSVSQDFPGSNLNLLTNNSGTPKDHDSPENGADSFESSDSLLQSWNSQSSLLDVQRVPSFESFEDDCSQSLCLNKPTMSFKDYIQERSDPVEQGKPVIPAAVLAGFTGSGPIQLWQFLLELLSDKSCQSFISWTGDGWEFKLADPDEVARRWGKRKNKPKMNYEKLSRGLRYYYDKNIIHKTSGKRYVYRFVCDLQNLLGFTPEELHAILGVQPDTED
# Procedure, shortened: as §1
# [15] = target: T11, ETV7 (Homo sapiens, UniProt Q9Y603 1-341)
# T11 sequence: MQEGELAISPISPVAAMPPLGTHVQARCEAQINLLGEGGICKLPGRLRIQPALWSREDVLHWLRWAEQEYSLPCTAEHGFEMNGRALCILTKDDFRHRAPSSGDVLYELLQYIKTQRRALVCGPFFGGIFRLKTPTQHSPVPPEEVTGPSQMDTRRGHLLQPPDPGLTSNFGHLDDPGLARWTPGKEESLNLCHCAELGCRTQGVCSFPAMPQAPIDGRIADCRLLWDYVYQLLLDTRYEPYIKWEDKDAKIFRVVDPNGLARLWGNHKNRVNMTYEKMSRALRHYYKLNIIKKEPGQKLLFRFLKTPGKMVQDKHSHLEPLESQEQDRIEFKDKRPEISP
# Procedure, shortened: as §1
# [16] = target: T12, ETV3 (Homo sapiens, UniProt P41162-2 1-143)
# T12 sequence: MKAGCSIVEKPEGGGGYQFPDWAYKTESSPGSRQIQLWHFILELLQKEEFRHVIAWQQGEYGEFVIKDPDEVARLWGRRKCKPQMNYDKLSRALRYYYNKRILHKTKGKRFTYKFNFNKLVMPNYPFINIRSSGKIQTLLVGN
# Procedure, shortened: as §1
# [17] = target: ETV6 (Homo sapiens, UniProt P41212 1-452)
# ETV6, sequence (P41212 whole entry): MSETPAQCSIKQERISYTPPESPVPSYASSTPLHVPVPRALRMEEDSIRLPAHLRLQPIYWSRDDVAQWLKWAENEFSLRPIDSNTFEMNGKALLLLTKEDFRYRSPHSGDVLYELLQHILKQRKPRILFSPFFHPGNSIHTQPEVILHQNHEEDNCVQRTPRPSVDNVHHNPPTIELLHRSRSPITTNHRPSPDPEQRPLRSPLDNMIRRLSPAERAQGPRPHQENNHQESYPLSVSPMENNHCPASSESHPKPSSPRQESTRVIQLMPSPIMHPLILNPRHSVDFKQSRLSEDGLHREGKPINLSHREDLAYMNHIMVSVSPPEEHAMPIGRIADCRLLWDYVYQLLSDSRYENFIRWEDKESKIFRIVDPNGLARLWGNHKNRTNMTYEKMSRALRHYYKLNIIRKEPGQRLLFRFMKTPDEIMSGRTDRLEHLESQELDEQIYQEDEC
# Procedure, shortened: as §1
sequence,measurement,setting,value
AAGGGC,binding signal,[1],"1.06 fold enrichment (6-mer frequency, TF over GST control)"
same,binding signal,[2],"1.02 fold enrichment (6-mer frequency, TF over GST control)"
same,binding signal,[3],"1.1 fold enrichment (6-mer frequency, TF over GST control)"
same,binding signal,[4],"1.06 fold enrichment (6-mer frequency, TF over GST control)"
same,binding signal,[5],"1.06 fold enrichment (6-mer frequency, TF over GST control)"
same,binding signal,[6],"1.01 fold enrichment (6-mer frequency, TF over GST control)"
same,binding signal,[7],"1.18 fold enrichment (6-mer frequency, TF over GST control)"
same,binding signal,[8],"1.06 fold enrichment (6-mer frequency, TF over GST control)"
same,binding signal,[9],"1.01 fold enrichment (6-mer frequency, TF over GST control)"
same,binding signal,[10],"1.06 fold enrichment (6-mer frequency, TF over GST control)"
same,binding signal,[11],"1.05 fold enrichment (6-mer frequency, TF over GST control)"
same,binding signal,[12],"1.06 fold enrichment (6-mer frequency, TF over GST control)"
same,binding signal,[13],"1.05 fold enrichment (6-mer frequency, TF over GST control)"
same,binding signal,[14],"1.1 fold enrichment (6-mer frequency, TF over GST control)"
same,binding signal,[15],"1.05 fold enrichment (6-mer frequency, TF over GST control)"
same,binding signal,[16],"1.07 fold enrichment (6-mer frequency, TF over GST control)"
same,binding signal,[17],"1.04 fold enrichment (6-mer frequency, TF over GST control)"
